# Laboratory results taken from ChEMBL document CHEMBL3988442, “University of Dundee, Small-Polar-MMV Screening Library” (2021).
# Screen size: about 48,000 compounds; about 13,000 (27%) showed an effect of 50% or more. The list shows a part of the results.
# Test system: Wolbachia pipientis
# Assay: Anti-Wolbachia Cell-Based Screen
# Type: functional
# Design: scale not given: in the data most compounds retested in dose-response had high values
# Details: 5 µM
row,SMILES,Percent Effect [%]
1,CCCN1CCC(CC(=O)N(C)CC(=O)c2ccc(O)cc2)CC1,-25.77
2,Cc1nc(CN2CCc3ncnc(C4CC4)c3CC2)cs1.O=C(O)C(F)(F)F,-1.319
3,COCCNC(=O)[C@]12COC[C@H]1CN(c1cc(OC)ncn1)C2,-2.209
4,COC1CCN(CCNc2ncc(Br)cc2C)CC1,16.05
5,Cc1noc(C)c1NC(=O)Cn1cc(Br)ccc1=O,-4.213
6,CCN1CCN(S(=O)(=O)N2CCc3ccccc3C2)[C@H]2CS(=O)(=O)C[C@H]21,-15.22
7,O=C(c1cc2c(s1)CCC2)N1CCC(c2cnccn2)CC1,151.2
8,CCCn1cnnc1CNCc1c[nH]nc1-c1ccc(F)cc1,-2.592
9,O=C(CN1CCCS1(=O)=O)NCCOc1ccc2c(c1)CCC2,-4.434
10,Cc1cccc(CN2C(=O)CCC23CCN(c2ccccn2)CC3)n1.O=C(O)C(F)(F)F.O=C(O)C(F)(F)F,98.24
11,CC(C)n1c(=O)c2ccccc2n(CCCN(C)C)c1=O.Cl,74.16
12,CCN1CCN(C(=O)c2ccc3c(c2)OCC(=O)N3)[C@H]2CS(=O)(=O)C[C@H]21,-0.2208
13,Cl.Cn1ccnc1CNC(=O)c1cnc(C2CCNCC2)cn1,74.03
14,O=C(O)C(F)(F)F.O=C([C@H]1COC[C@H]2CN(C3CCCCC3)C[C@H]21)N1CCOCC1,-10.34
15,O=C1OCCN1Cc1cccc(F)c1C(F)(F)F,-13.53
16,O=C(NCc1cccnc1)C1=NN(c2ccccc2)C(=O)CN1,-0.2289
17,CC(C(=O)N1CCN(c2ccc(F)cc2)CC1)n1ccnc1 (stereo not drawn),2.016
18,CC(C(=O)Nc1ncccn1)N1CCCN(c2nccs2)CC1 (stereo not drawn),-8.894
19,Cc1ccccc1C(=O)N1C[C@@H]2[C@@H](CN(C)CCc3ccccn3)[C@@H]2C1,-8.245
20,CN(CC(=O)NC(C)(C)C)Cc1cccc2c1OCCO2,-43.12
21,Cc1ccc(S(=O)(=O)NCCNc2cc(-n3cccc3)ncn2)c(C)c1,19.5
22,Cc1nccc(-c2cccc(NCc3nc(C(C)C)no3)c2)n1,4.778
23,Cc1nc(-c2cccc(C(=O)O)c2)c[nH]1,12.51
24,CCc1cc(N2CCS(=O)(=O)CC2)n2nc(C)c(C)c2n1,1.934
25,CN(C)C(=O)NCc1ncn2c1CN(S(C)(=O)=O)CCC2,2.726

row,SMILES,Percent Effect [%]
1,N#Cc1ccc(CSCCN2CCOCC2)cc1,-1.754
2,CCCN1CCN(C(=O)c2cc3ccccc3cn2)[C@H]2CS(=O)(=O)C[C@H]21,0.5207
3,Cc1cc(CN2CCC(CNC(=O)c3noc4c3CCCC4)C2)[nH]n1 (stereo not drawn),-1.453
4,Cc1noc(C)c1-c1n[nH]c2c1CN(S(=O)(=O)c1cccs1)CC2,16.83
5,Cc1cccc(CN2CCN(C(=O)c3cc(C4CC4)[nH]n3)CC2)c1,106.2
6,COc1ccc(C2(NC(=O)CCn3cncn3)CCCCC2)cc1,-6.832
7,CCn1c(C2CCCN(C(=O)C(C)(C)OC)C2)nn(CCN(C)C)c1=O (stereo not drawn),-8.02
8,Cc1nc(C(C)C)sc1C(=O)NCCn1ccnc1,18.45
9,CCCc1cc(NC(=O)c2cc(N3CCNC3=O)c(F)cc2F)n[nH]1,-4.311
10,CNc1cc(C)nc(N2C[C@H](C3CC3)[C@@H](N)C2)n1,-22.96
11,CCc1nc2n(n1)CCCC2NC(=O)Nc1cccc(F)c1F (stereo not drawn),-21.46
12,CNC(=O)c1cccc(CNC2CCCSc3ccccc32)c1 (stereo not drawn),-0.5699
13,O=C1CSc2ccccc2N1Cc1noc(C2CCCO2)n1 (stereo not drawn),108.8
14,c1ccc2oc(CN3CCCC3Cn3cncn3)nc2c1 (stereo not drawn),131.5
15,CN(CC(C)(C)O)C(=O)Nc1ccc(F)c(-n2cccc2)c1,2.422
16,O=C(CC1=CCCCC1)NCCc1csc(N2CCCC2)n1,-4.83
17,CC(C)(CO)Nc1ccc(-c2nc(-c3ccccc3F)no2)cn1,-13.37
18,Cc1nnc(C(C)Nc2cccc(COCCOC(C)C)c2)o1 (stereo not drawn),-13.05
19,CCCc1n[nH]c(C2CN(Cc3ncc[nH]3)CCO2)n1 (stereo not drawn),0.7755
20,CC(C)c1nc(S(=O)(=O)N(C)c2cc(F)ccc2F)c[nH]1,7.665
21,CN(CC(=O)Nc1cc(-n2nnnc2C2CC2)ccc1F)C1CCC1,-0.6608
22,O=C(NCc1cccnc1)Nc1ccn(CC(F)F)n1,-3.627
23,CCn1c(CC2CCN(C(=O)C3CCOC3)CC2)nn(C)c1=O (stereo not drawn),3.513
24,CN(C)c1cc(CNC(=O)c2ccc(F)cc2F)ccn1,0.296
25,O=C(NCCNc1ncccn1)N1CCc2ccccc2C1,8.02

row,SMILES,Percent Effect [%]
1,Cc1ccc(CN2C[C@@H]3CN(CC4CCOCC4)CCO[C@@H]3C2)s1.O=C(O)C(F)(F)F.O=C(O)C(F)(F)F,-6.305
2,CN(CCCc1cc(-c2cccc(F)c2)n[nH]1)C(=O)Cn1cncn1,-5.082
3,CC(C)Cc1cc(CNC(=O)c2cccc3c2NCCC3)no1,2.864
4,CCCc1nc(N(C)Cc2cnc(NC)nc2)c2cnn(C)c2n1,3.632
5,O=C(NCc1ccco1)[C@H]1C[C@H]2OCC[C@H]2N(S(=O)(=O)C2CC2)C1,-11.11
6,CCNC(=O)Nc1ccc2c(ccn2CC(=O)N(CC)CC)c1,-5.513
7,CC(NC(=O)NCCCO)c1ccc(-c2ccncc2)cc1 (stereo not drawn),6.546
8,Clc1cncc(N2CCCC2c2nnc3n2CCCCC3)n1 (stereo not drawn),118.9
9,Cc1nc(CNC2CC(=O)N(CCc3cccc(Cl)c3)C2)c[nH]1 (stereo not drawn),91.72
10,Nc1cc2c(nn1)CCN(C(=O)c1csc(-c3cccs3)n1)C2,-8.113
11,CCC(C(=O)NCCc1ccn(-c2ccccc2)n1)N1CCCC1=O (stereo not drawn),2.511
12,C=C(C)COc1cccc(CNC(COC)c2ccnn2C)c1 (stereo not drawn),4.309
13,Cc1occc1C(=O)N1CCCS1(=O)=O,102.9
14,Cc1ncsc1CCN(C)Cc1cc2n(n1)CCN(S(C)(=O)=O)C2,0.3281
15,Cc1ncc2c(n1)CN(CC(=O)Nc1ccncc1)CC2,3.82
16,c1cc2c(cc1C1CCCN1Cc1nnnn1C1CC1)OCCO2 (stereo not drawn),-7.859
17,O=C(CN1CCCCC1Cn1cncn1)NCCC1=CCCCC1 (stereo not drawn),-14.45
18,O=C(CC1CCCC1)N1CCN2C[C@@H](CO)[C@H](c3ccccc3)[C@H]2C1,76.76
19,Cc1nc2c(c(C)c1CC(=O)Nc1ccccc1F)c(=O)[nH]n2C,-18.93
20,Cc1cc(C)n(CC2CN(CC(=O)N3CCNC3=O)CCO2)n1 (stereo not drawn),88.91
21,CCS(=O)(=O)Nc1cnn(Cc2cccc(Cl)c2)c1,132.7
22,Cc1noc([C@@H]2C[C@H]3OCC[C@H]3N(Cc3cc(C)c(C)o3)C2)n1.O=C(O)C(F)(F)F,-0.5348
23,Cn1cc(NC(=O)CCc2ccsc2)ccc1=O,-1.148
24,CC(=O)Nc1nc(C(=O)N2CCCC(n3nc(C)cc3C)C2)cs1 (stereo not drawn),-2.313
25,COc1ccc(S(=O)(=O)NCCC(O)c2ccccc2)c(C)c1 (stereo not drawn),8.858

row,SMILES,Percent Effect [%]
1,CNc1cc2c(nn1)CCN(C(=O)c1ccc3c(c1)OCO3)C2,105.8
2,COC(=O)C(c1cc(F)ccc1F)N(C)C(=O)c1cnccn1 (stereo not drawn),118.4
3,COCCOCC(=O)NC(C#N)c1cccc(Cl)c1Cl (stereo not drawn),-5.462
4,Cc1cc(C)c2nc(C)c(C(=O)N3CCC(N4CCCC4)CC3)cc2c1,84.44
5,COc1cnc(C2(O)CCN(C(=O)c3scnc3C)CC2)c(OC)n1,77.74
6,N#Cc1nccnc1N1CCC(OCCCc2ccccc2)C1 (stereo not drawn),1.367
7,Cc1nnc(NC(=O)N2CCCCC2CCO)s1 (stereo not drawn),-9.567
8,CN(C)CCN(Cc1ccc(Cl)cc1)C(=O)c1cnccn1,-5.634
9,CN(CCC#N)C(=O)CN1CCCN(Cc2noc(C3CC3)n2)CC1,-26.77
10,CCn1ccnc1CN1CCN(Cc2ccccn2)CC1C (stereo not drawn),-25.03
11,CCn1cc(Cn2cc(-c3cccc(C(C)N(C)C)c3)nn2)cn1 (stereo not drawn),-0.05647
12,COc1ccc2c(c1)CN(C)C(=O)CCN2CC(O)C(C)(C)C (stereo not drawn),100.8
13,COc1ccc(C(O)C(=O)N2CCC(c3nccn3C(C)C)CC2)cc1 (stereo not drawn),-20.71
14,COCCN(Cc1ccco1)Cc1nc(-c2ccccc2)no1,2.564
15,Cc1ccc(C(=O)N2CCc3c(CNc4ncccn4)cncc3C2)o1.Cl,96.21
16,Cc1ccc2nc(C3CCCN3Cc3cccc(CCN)c3)[nH]c2c1 (stereo not drawn),-6.155
17,O=C(c1cnccn1)N1CCCC(c2cccc(-n3ccnc3)n2)C1 (stereo not drawn),132.1
18,CC(C)Cn1cnc(S(=O)(=O)Nc2cccnc2-n2cccn2)c1,-21.79
19,CC(C)c1noc(CS(=O)(=O)CC(=O)NCC(F)(F)F)n1,-6.707
20,CC(C)(N)C(=O)N1CCC(c2nccnc2Oc2cccc(F)c2)CC1,92.95
21,Cc1cccc(C(=O)N2CCCn3cnc(CN4CCCC4=O)c3C2)n1,84.9
22,Cc1cccc(C)c1OCCNC(=O)C[S+]([O-])C1CCCC1 (stereo not drawn),0.9364
23,O=C(NC1CCCC1)N1C[C@H]2CN(c3ccccn3)C[C@@]2(C(=O)O)C1,-9.055
